From PubChem BioAssay (NCI)
The panel holds about 83,000 compounds, 20% with a hit somewhere; the sample as a whole holds those more often.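 Method: cells in 96-well plates; compound added at one concentration; 48 h incubation; percent growth measured; values under 10 scored active.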 Values without a mark were called inactive. The source made the active and inactive calls.

What was measured:
Assay in all cases: NCI-60 one-dose screen, 48 h (100 = growth as untreated, 0 = no growth, -100 = all killed)
Settings in all cases: 10 µM unless noted
HCT-15 colon = test system: HCT-15 colon
HT29 colon = test system: HT29 colon
SNB-75 CNS = test system: SNB-75 CNS
SNB-19 CNS = test system: SNB-19 CNS
U251 CNS = test system: U251 CNS
PC-3 prostate = test system: PC-3 prostate
SK-MEL-5 melanoma = test system: SK-MEL-5 melanoma
UACC-62 melanoma = test system: UACC-62 melanoma
LOX IMVI melanoma = test system: LOX IMVI melanoma
SK-MEL-28 melanoma = test system: SK-MEL-28 melanoma

Row | SMILES | growth (HCT-15 colon) | growth (HT29 colon) | growth (SNB-75 CNS) | growth (SNB-19 CNS) | growth (U251 CNS) | growth (PC-3 prostate) | growth (SK-MEL-5 melanoma) | growth (UACC-62 melanoma) | growth (LOX IMVI melanoma) | growth (SK-MEL-28 melanoma)
1 | COc1cc(NC(C)CCCN2C(=O)c3ccccc3C2=O)c2ncccc2c1OC (stereo not given) | 94.1% | 101% | 84.8% | 94.1% | 107% | 71.3% | 84.3% | 90.1% | 79.2% | 105%
2 | CCN(CC)c1ccc(C2CC(c3cc(OC)c(OC)c(OC)c3)=NN2)cc1 (stereo not given) | 36.1% | -3.21% (active) | 18.7% | 14% | 33% | 26.3% | -26.4% (active) | 48.5% | 40.5% | 64.8%
3 | C[C@]12O[C@H]1[C@H](O)c1c(cc(O)c3c1C(=O)c1cccc(O)c1-3)C2=O | 103% | 92.9% | 86.3% | 104% | 97.6% | 87.3% | 97.7% | 88.2% | 87.8% | 107%
4 | O=c1c2ccccc2sc2c(N3CCCC3)nc3ccccc3c12 | 94% | 92.3% | 86.6% | 95.9% | 98.5% | 83.4% | 92.6% | 79% | 85.9% | 120%
5 | C=C1C(=O)O[C@H]2[C@H]1CC/C(COC(=O)OC/C1=C/CC[C@@]3(C)O[C@H]3[C@H]3OC(=O)[C@@H](CN(C)C)[C@@H]3CC1)=C\CC[C@@]1(C)O[C@@H]21 | 1.8% (active) | -8% (active) | 91% | 80.3% | 60.6% | 72.7% | 46.9% | -28.1% (active) | -72.3% (active) | -18.3% (active)
6 | Nc1nc(Cl)c2c(C(F)(F)F)cn(CC3CCNCC3)c2n1 | 35.6% | 19.7% | 97.6% | 61.5% | 45% | 93.2% | 94.9% | 86.8% | -12.9% (active) | 83.6%
7 | O=C1c2ccccc2C(=O)c2c(NCCN=Cc3c(O)ccc4ccccc34)cccc21 | 77% | 88% | 84% | 84.9% | 83% | 84.5% | 86.7% | 85.8% | 66.7% | 117%
8 | O=C(CSc1nnc(-c2ccccc2)o1)Nc1ccc(C(=O)/C=C/c2ccccc2)cc1 | 25.8% | 32.4% | 33.5% | 64.9% | 44.1% | 77% | 78.9% | 82.3% | 24.4% | 97%
9 | COc1cc(Br)c(-c2nc(-c3ccccc3)c(-c3ccccc3)n2Cc2ccccc2)cc1OC | 47.4% | 32.3% | 86.7% | 67.2% | 64.1% | 29.7% | 54% | 53.1% | 61.3% | 91.1%
10 | O=C1/C(=C/c2cccc3cnccc23)Cc2cc(F)ccc21 | 87.1% | 94.6% | 107% | 102% | 95.8% | 79.2% | 89.9% | 86.3% | 93% | 109%
11 | CCOc1ccc(Cc2nccc3cc(OCC)c(OCC)cc23)cc1OCC | 59.8% | 25.2% | 99.6% | 62.5% | 62.8% | 52.9% | 47.1% | 50.7% | 53.8% | 91.7%
12 | COc1ccc(CNc2nc3ccccc3c3c(=O)c4ccccc4sc23)cc1OC | 90.2% | 73% | 21.8% | 86.5% | 79.8% | 72.9% | 78% | 68.8% | 82.7% | 93.3%
